DRV1 agonist: qHTS for Agonists of Human Resolvin D1 Receptor DRV1; Probable G-protein coupled receptor 32 (Homo sapiens), O75388; CHO-K1 GPR32 beta-arrestin PathHunter luminescence, 90 min; zero percent set by DMSO-only wells; activation, % at 76.9 µM; hit rate 2.5% among 48,000; AID 1346428, 2018;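 active = activation of at least 60% and not above a set upper limit, about 1 call in 100 departs from these limits; inconclusive = activation of 40% to 60%, or above that upper limit; inactive = activation under 40%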; note: 0% is about no effect
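Using DMSO wells as EC0, agonist-induced signal was taken as chemiluminescence from beta-Gal reconstituted upon beta-arrestin recruitment to GPR32 in CHO-K1 cells after 90 min compound treatment.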
B2AR arrestin ag: qHTS assay of beta-arrestin-biased ligands of beta2-adrenergic receptor: NCGC Sytravon Library Screen; HTLA Tango cells, beta-arrestin recruitment, luciferase luminescence, 18 h; Potency, µM (top dose mostly 46.1 µM), actives largely listed as activators; 44,000 tested, under 10 active; AID 1347077, 2019;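 note: potency is the fitted concentration of half-maximal effect; 0% = DMSO and full agonism = EC100 isoproterenol or metaproterenol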
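Tango cells expressing recombinant beta2-AR and beta-arrestin were treated with compounds (up to 46 microM titration) in DMEM with 1% FBS for 18 hr at 37 degrees C. Beta-arrestin recruitment drove tTA-dependent luciferase, read by luminescence; curves were fitted and classed.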
TSG101-PTAP inh: qHTS Validation Assay for Inhibitors of HIV-1 Budding by Blocking the Interaction of PTAP/TSG101: Sytravon Library Screen. Tumor susceptibility gene 101 protein (Homo sapiens), Q99816. Fluorescence polarization, FITC-PTAP peptide/Tsg101, 20 min. Potency, µM (series often up to 115 µM), usual class: inhibitors. 44,000 tested, under 10 active. AID 1347069, 2019; note: potency is the fitted concentration of half-maximal effect; 0% is about no effect
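FITC-labeled PTAP peptide (50 nM final) binding to Tsg101 binding domain (10 uM final) read by fluorescence polarization after 20 min at r.t. in HEPES pH 7.5 buffer. Actives by CRC class, <25 µM.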
NTMT1 inh: Primary qHTS for Inhibitors of N-terminal methyltransferase 1 (NTMT1): MTaseGlo Assay. N-terminal Xaa-Pro-Lys N-methyltransferase 1 (Homo sapiens), Q9BV86. NTMT1 MTase-Glo SAH luminescence, purified enzyme. Potency, µM (series often up to 114 µM), without a hit: at the highest dose activity change, negative = inhibition, most hits filed as inhibitors. hit rate 2.5% among 59,000;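 note: potency is the fitted concentration of half-maximal effect; plate controls were DMSO vehicle for no effect and no enzyme for full effect; nearly all actives have a fitted effect of over 65% in size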
Target sequence (Q9BV86 whole entry, looked up): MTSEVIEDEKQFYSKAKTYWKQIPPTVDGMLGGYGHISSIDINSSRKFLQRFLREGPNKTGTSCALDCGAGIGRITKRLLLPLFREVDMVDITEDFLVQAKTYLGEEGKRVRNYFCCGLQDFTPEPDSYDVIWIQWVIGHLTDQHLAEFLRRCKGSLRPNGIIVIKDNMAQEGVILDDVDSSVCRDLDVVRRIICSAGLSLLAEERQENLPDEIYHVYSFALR
GALK inh: qHTS Assay for Inhibitors of Human Galactokinase (GALK): NCGC Sytravon Library Screen | P51570 | recombinant GALK, Kinase-Glo ATP luminescence, 1 h | Potency, µM (titrated, usually from 57.5 µM), for the others: top-dose activity, negative = inhibition, hits mostly inhibitors | 44,000 tested, under 10 active;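 note: plate controls were full GALK reaction for no effect and reaction lacking GALK for full effect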
Target sequence (P51570 whole entry, looked up): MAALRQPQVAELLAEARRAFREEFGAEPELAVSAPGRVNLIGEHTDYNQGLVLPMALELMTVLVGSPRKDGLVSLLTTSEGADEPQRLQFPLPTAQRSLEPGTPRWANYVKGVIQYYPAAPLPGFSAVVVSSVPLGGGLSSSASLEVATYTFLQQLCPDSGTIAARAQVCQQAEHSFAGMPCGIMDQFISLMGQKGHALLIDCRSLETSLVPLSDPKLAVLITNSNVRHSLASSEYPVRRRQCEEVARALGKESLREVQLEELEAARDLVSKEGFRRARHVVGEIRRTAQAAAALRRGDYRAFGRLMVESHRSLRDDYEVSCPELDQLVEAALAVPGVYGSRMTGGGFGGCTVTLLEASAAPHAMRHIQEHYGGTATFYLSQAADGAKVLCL
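Human GALK (5 nM) was incubated with 35 uM ATP and 100 uM galactose in 20 mM HEPES pH 8.0 with MgCl2, NaCl, DTT and BSA for 1 h at room temperature. Remaining ATP was measured by Kinase-Glo Plus luminescence.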
FH mod: Identification of activators of human fumarate hydratase by quantitative high-throughput screening. Fumarate hydratase, mitochondrial (Homo sapiens), P07954. FH coupled MDH/diaphorase resazurin fluorescence, 15 min. Potency, µM (titrated, usually from 79.9 µM), inactives show at the top dose activity change, negative = inhibition, usual class: inhibitors. hit rate 0.22% among 54,000; note: potency is the fitted concentration of half-maximal effect; % is set by controls: 0 for no effect and ±100 for the full control effect; the screen sought activators but most active calls are inhibition curves; nearly all actives have a fitted effect of over 45% in size
Sfp PPTase inh: qHTS Assay for Inhibitos of Bacillus subtilis Sfp phosphopantetheinyl transferase (PPTase): Chemistry Optimization Followup; shares compounds with NTMT1 inh; purified Sfp PPTase enzyme activity, qHTS; Potency, µM (top dose mostly 114 µM), for the others: at the top dose activity change, negative = inhibition, most hits filed as inhibitors; hit rate 78% among 230
Bsub HM489 growth: qHTS for Inhibitos of Bacillus subtilis Sfp phosphopantetheinyl transferase (PPTase): Chemistry Optimization Followup in B. Subtilis HM489; shares compounds with NTMT1 inh; B. subtilis HM489 (acpS-) growth, BacTiter-Glo, 5 h; Potency, µM (doses to about 114 µM), for inactives: top-dose activity change, negative = inhibition, most hits filed as inhibitors; hit rate 50% among 220
Sfp gel opt: Gel-Based Assay for Inhibitos of Bacillus subtilis Sfp phosphopantetheinyl transferase (PPTase): Chemistry Optimization Followup | shares compounds with NTMT1 inh | Potency, µM (highest dose often 250 µM), for inactives: at the top dose activity change, negative = inhibition, actives largely listed as inhibitors | hit rate 54% among 220 | purified Sfp PPTase, gel-based product detection
Sfp gel: qHTS Assay for Inhibitors of Bacillus subtilis Sfp phosphopantetheinyl transferase (PPTase): Gel Based Assay. shares compounds with NTMT1 inh. purified Sfp PPTase, gel-based product detection. Potency, µM (top dose mostly 250 µM), inactives show at the highest dose activity change, negative = inhibition, hits mostly inhibitors. hit rate 90% among 45
Sfp inh SAR2: qHTS Assay for Inhibitors of Bacillus subtilis Sfp phosphopantetheinyl transferase (PPTase): SAR Round 2; shares compounds with NTMT1 inh; purified Sfp enzyme, PPTase activity, qHTS; Potency, µM (series often up to 57.1 µM), without a hit: at the highest dose activity change, negative = inhibition, actives largely listed as inhibitors; hit rate 87% among 230; AID 602370, 2012
hGST ctr: qHTS Assay for Inhibitors of Bacillus subtilis Sfp phosphopantetheinyl transferase (PPTase): SAR in hGST A1-1. shares compounds with NTMT1 inh. hGST A1-1 enzyme activity counter-screen, qHTS. Potency, µM (top dose mostly 114 µM), for inactives: top-dose activity change, negative = inhibition, hits mostly inhibitors. 55 tested, under 10 active. AID 602391, 2012
HSD17B4 counter: Extended Characterization of HPGD Inhibitors: Counterscreen Against HSD17b4; shares compounds with NTMT1 inh; purified HSD17B4, estradiol/NAD+, NADH fluorescence; hit rate 10% among 230; Potency, µM (highest dose often 57.1 µM), without a hit: top-dose activity change, negative = inhibition, hits mostly inhibitors
ALDH1A1 inh: Extended Characterization of HPGD Inhibitors: Counterscreen Against ALDH1A1 | AID 743195, 2013 | shares compounds with NTMT1 inh | hit rate 93% among 230 | recombinant ALDH1A1, NADH fluorescence, propionaldehyde/NAD+ | Potency, µM (titrated, usually from 57.1 µM), for inactives: top-dose activity change, negative = inhibition, hits mostly inhibitors
NNMT counter: Counterscreen qHTS for Inhibitors of N-terminal methyltransferase 1 (NTMT1): NNMT MTaseGlo assay; shares compounds with NTMT1 inh; NNMT MTase-Glo luminescence, SAH detection; hit rate 10% among 120; Potency, µM (series often up to 57.1 µM), inactives show top-dose activity, negative = inhibition, actives largely listed as inhibitors; AID 1645878, 2021
Numbers without * were called inactive; ! = not active in a repeat; [ ] = another dose, or the depositor's remark. Rows were chosen to be rich in hits. Some 3.7% of all compounds tested hit in one or more screens of this group. Unless noted, calls come from the whole dose curve; as a rule, active = well fitted curve in the direction sought with a large enough effect; inconclusive = small, poorly fitted or top-dose-only effect, or another doubt; inactive = no such curve, though single readings can be large; an effect the other way counts as inactive or inconclusive.

Screening O=C1CCCC2=C1C(c1ccn[nH]1)N=C(Nc1nc3ccccc3o1)N2 (centres undefined) returned NTMT1 inh -8%.
`Cc1cc(C)nc(NC(=S)N2CCN(c3ccc(F)c(F)c3F)CC2)c1` gave NTMT1 inh inconclusive, Sfp PPTase inh 2.1µM*, Bsub HM489 growth 21µM*, Sfp gel opt 7.9µM*, Sfp gel 2.4µM*, Sfp inh SAR2 1µM*, hGST ctr -3%, HSD17B4 counter -23% and ALDH1A1 inh 9.6µM*.
Screening Cc1cc(C(=O)N2CCN(c3ccccc3F)CC2)c2c(C)nn(-c3ccccc3)c2n1 returned DRV1 agonist -20, B2AR arrestin ag inactive, TSG101-PTAP inh inactive, NTMT1 inh 25%, GALK inh -3% and FH mod -15%.
S=C(Nc1cc(Cl)ccn1)N1CCN(c2ccc(Cl)cc2Cl)CC1 was read as NTMT1 inh inconclusive, Sfp PPTase inh inconclusive, Bsub HM489 growth 5.9µM*, Sfp gel opt -20%, Sfp inh SAR2 36µM*, HSD17B4 counter -4% and ALDH1A1 inh 24µM*.
Screening NCCOc1cc(C(=O)Nc2cc(OCCN)c3ccccc3n2)nc(C(=O)Nc2cc(OCCN)c3ccccc3n2)c1 returned NTMT1 inh 22µM*, FH mod inconclusive and NNMT counter -12%.
For Cc1ccnc(NC(=S)N2CCN(c3ccc(Cl)c(Cl)c3)CC2)c1 the results were NTMT1 inh inconclusive, Sfp PPTase inh 1.2µM*, Bsub HM489 growth 2.6µM*, Sfp gel opt -63%, Sfp inh SAR2 0.73µM*, HSD17B4 counter -10% and ALDH1A1 inh 2.4µM*.
Screening Cc1cc(-c2nnc3n2CCCCC3)c(C)n1-c1ccc(Cl)cc1 returned NTMT1 inh 23%.
`C=CC(=O)N1CCCN(c2cc(NCCC(=O)O)nc(-c3ccccn3)n2)CC1` gave NTMT1 inh 10%[57.5 µM] and FH mod inconclusive.
`Cc1cc(C)nc(NC(=S)N2CCN(Cc3cccc(C(F)(F)F)c3)CC2)c1` gave Sfp PPTase inh 6.6µM*, Bsub HM489 growth inconclusive, Sfp gel opt inconclusive, Sfp inh SAR2 11µM*, HSD17B4 counter -15% and ALDH1A1 inh 12µM*.
For COc1cc2c(cc1OC)CN(CCc1ccc(NC(=O)c3cccc4c(=O)c5cccc(OC)c5[nH]c34)cc1)CC2 the results were NTMT1 inh 28µM*!, FH mod -13% and NNMT counter 4µM*.
Cc1cc(-c2nnc3n2CCCCC3)c(C)n1-c1cccc(C#N)c1 was read as NTMT1 inh 18%, HSD17B4 counter 0% and ALDH1A1 inh inconclusive.

Screening data from PubChem BioAssay.
